According to PubChem BioAssay AID720706 (Broad Institute, 2013):
The whole screen tested about 350,000 compounds, of which about 5,500 (1.6%) were called active.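 How the source made its calls: active means significant combined selectivity score with lowered wild-type GFP, culture density cut under 30%, mutant RFP and density less affected; inactive means any of these conditions unmet.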 This excerpt belongs to a sample that is enriched for actives.

Assay: GFP drop in mixed WT/humanized-ribosome E. coli culture – GFP/RFP fluorescence, OD600, single point, bacterial rRNA inhibitor project, primary screen (AID 720706)
Conditions: E. coli WT GFP vs humanized-ribosome RFP mutants, 24 h; GFP signal change (wild-type ribosome): stronger effect = lower value, DMSO median 0, no signal -100; OD600 change: measured here: OD600 growth, DMSO median 0, no signal -100; RFP signal change: measured here: RFP humanized mutant strains, DMSO median 0, no signal -100, concentration not given here

Row | Structure (SMILES) | GFP signal change (wild-type ribosome) | OD600 change [%] | RFP signal change [%]
1 | Cc1ccc(CNC(=O)CC2Sc3ccccc3NC2=O)cc1 (stereo unspecified) | 11.2% (inactive) | 14.1 | 3.46
2 | COc1ccccc1CN1[C@H](CO)[C@H](c2ccccc2)C12CN(C(=O)c1ccccn1)C2 | -7.66% (inactive) | -1.5 | 11
3 | COc1ccc(CCNc2ncnc3c2nnn3Cc2ccccc2)cc1 | 4.94% (inactive) | 7.23 | -1.23
4 | COc1ccc(-n2cc(CN(C)Cc3n[nH]c(=O)[nH]3)c(-c3cccc(F)c3)n2)cc1 | -10.8% (inactive) | -14.6 | -0.58
5 | Cc1onc(-c2ccccc2Cl)c1C(=O)OCc1nnc(-c2ccccc2)o1 | -1.78% (inactive) | -40.3 | -4.01
6 | C[C@@H](NC(=O)C[C@@H]1CC[C@H](NC(=O)Cc2ccccn2)[C@H](CO)O1)c1ccccc1 | 1.1% (inactive) | -1.33 | 0.264
7 | COCC(=O)N1CCC2(CC1)CN(Cc1ccccc1Cl)[C@H](CO)c1c2c2ccc(OC)cc2n1C | 5.11% (inactive) | -2.87 | 0.0355
8 | COCC#Cc1ccc([C@@H]2[C@@H](CO)N3C(=O)CN(C(=O)Nc4cc(F)ccc4F)C[C@@H]23)cc1 | -10.5% (inactive) | -5.07 | 3.1
9 | O=C(NCc1nnc(SCC(=O)N2CCC(Cc3ccccc3)CC2)o1)c1ccco1 | -22.9% (active) | -18.5 | -1.19
10 | CCC(=O)N1CC2(CN(C(=O)Nc3ccccc3F)C2)c2c([nH]c3cc(OC)ccc23)[C@H]1CO | -3.51% (inactive) | -1.81 | 1.22
11 | CC(C)NC(=O)N(C)C[C@H]1Oc2c(cccc2N(C)C)C(=O)N(C)C[C@H]1C | 3.79% (inactive) | 5.03 | -1.64
12 | Cc1cc(C)n2nc(SCC(=O)NC(=O)NCc3ccco3)nc2n1 | 24.5% (inactive) | 11.7 | -0.644
13 | COc1ccc(OC)c(/C=C/C(=O)c2ccc3c(c2)OCO3)c1 | 0.015% (inactive) | -9.29 | -8.02
14 | CN1C(=O)c2cc(NC(=O)NC3CCCC3)ccc2OC[C@@H]2O[C@@H](CC(=O)O)CC[C@H]21 | 3.92% (inactive) | 5.14 | -1.81
15 | Cc1ncoc1C(=O)NCCC(c1ccccc1)c1ccccc1 | -22.1% (active) | -9.13 | 0.235
16 | Cc1ccc(NC(=O)N2CCC(c3nc4c(nnn4Cc4c(F)cccc4Cl)c(=O)[nH]3)CC2)cc1 | -32.9% (active) | -18.6 | -4.28

Row | Structure (SMILES) | GFP signal change (wild-type ribosome) | OD600 change [%] | RFP signal change [%]
17 | O=C(Nc1ccc2c(c1)OCO2)C1CC1(Cl)Cl (stereo unspecified) | -1.64% (inactive) | 3.17 | -2.98
18 | O=C(C[C@@H]1CC[C@@H](NC(=O)Nc2ccc(F)cc2)[C@H](CO)O1)NCCN1CCCC1 | 0.52% (inactive) | 4.7 | -1.57
19 | COc1ccc(OC)c(-c2csc(NC(=O)COC(=O)C3CC3)n2)c1 | -18% (active) | -4.55 | 5.3
20 | COc1ccc2c3c(n(C)c2c1)[C@H](CO)N(C(=O)c1ccc(F)cc1)CC31CCN(C(C)=O)CC1 | -0.941% (inactive) | 9.11 | -3.57
21 | Cc1ccc(S(=O)(=O)NCCCn2ccnc2)cc1C(=O)NC(C)C | 10.7% (inactive) | 7.94 | -1.51
22 | COc1ccc(CN(C)C[C@H]2OCc3cn(nn3)CCCC(=O)N([C@@H](C)CO)C[C@@H]2C)cc1 | -0.663% (inactive) | 4.94 | -1.83
23 | S=C(NCCc1ccccc1)NCC1CCCO1 (stereo unspecified) | 8.89% (inactive) | 4.83 | -3.48
24 | Cc1ccc(S(=O)(=O)N(C)C[C@@H]2Oc3ccc(NS(=O)(=O)c4cn(C)cn4)cc3C(=O)N([C@@H](C)CO)C[C@H]2C)cc1 | 0.239% (inactive) | -1.14 | 0.319
25 | COc1ccc(-c2ccc3c(c2)C2CC3CCN2CCC#N)cc1 (stereo unspecified) | -28.2% (active) | -19.1 | -3.22
26 | C[C@@H](C(=O)N(C)C[C@H]1OCc2ccccc2-c2c(n(C)c3ccccc23)C(=O)N([C@@H](C)CO)C[C@@H]1C)c1ccccc1 | -2.7% (inactive) | -4.37 | 3.17
27 | CC(C)(C)NC(=O)NC(=O)COC(=O)Cc1ccc(Cl)cc1Cl | -19.2% (active) | -0.7 | -0.643
28 | COc1ccc(NC(=O)N(C)C[C@@H]2Oc3ccc(NS(=O)(=O)c4ccc(Cl)cc4)cc3C(=O)N([C@H](C)CO)C[C@@H]2C)cc1 | -1.87% (inactive) | -3.81 | 4.46
29 | COc1ccc(S(=O)(=O)Nc2ccc3c(c2)CC(=O)N([C@H](C)CO)C[C@H](C)[C@@H](CN(C)C)O3)cc1 | 2.15% (inactive) | 13.2 | -1.01
30 | COc1ccc(NC(=O)N2CCC(Cc3ccccc3)CC2)cc1 | -3.82% (inactive) | -5.59 | -1.73
31 | Cc1ccc(CNC(=O)Cc2cn(C)c3ccccc23)cc1 | -9.46% (inactive) | -8.64 | 3.4
32 | O=C(Cc1cccc2ccccc12)NNC(=O)Nc1ccc(Cl)cc1 | -29.7% (active) | -2 | -3.61
